# Structures can show the parent of a compound that is named as a salt. ± gives the standard deviation of the averaged measurements.
# Tested on: Saccharomyces cerevisiae BY4741 SeMeCo community
# Experiment: mean cell size (pixel area) (pixels); higher = larger cells
# Settings: 10 µM; 24 h; SM minimal medium
# How it was run: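 Mean cell pixel area per well was determined by automated confocal microscopy with Harmony analysis of paraformaldehyde-fixed cells. The cells, a Saccharomyces cerevisiae BY4741 community of four plasmids that each complement one auxotrophy and carry a fluorescent marker, were incubated for 24 h with drug at a final 10 µM in SM medium in 384-well plates. Numbers are averaged over 3 replicates. Same SeMeCo high-content imaging drug screen: Selleck FDA-approved drugs at 10 µM, 24 h in SM medium, 384-well plates, 3 replicates.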
row,SMILES,mean cell size
1,CN(C)C[C@@H]1CCn2cc(c3ccccc32)C2=C(C(=O)NC2=O)c2cn(c3ccccc23)CCO1,12.64 ± 0.084
2,CCCCN1CCCC[C@H]1C(=O)Nc1c(C)cccc1C [Levobupivacaine HCl],12.4 ± 0.15
3,COc1ccc(C(=O)NCc2ccc(OCCN(C)C)cc2)cc1OC [Itopride hydrochloride],12.4 ± 0.13
4,COc1ccccc1OCC(O)CN1CCN(CC(=O)Nc2c(C)cccc2C)CC1 (stereo not given) [Ranolazine],12.5 ± 0.23
5,Cc1nc(C)c(Cl)c(O)c1Cl [Clopidol],12.22 ± 0.083
6,CN[C@@H]1[C@@H](O)[C@@H](O[C@@H]2[C@@H](O)[C@H](O[C@H]3O[C@H](CN)[C@@H](O)[C@H](O)[C@H]3O)[C@@H](N)C[C@H]2NC(=O)[C@@H](O)CN)OC[C@]1(C)O [Isepamicin Sulphate],12.1 ± 0.21
7,CCCC1CC(C(=O)NC(C(C)Cl)C2OC(SC)C(O)C(O)C2O)N(C)C1 (stereo not given) [Clindamycin alcoholate],12.1 ± 0.19
8,CN1CCN(c2cc3c(cc2F)c(=O)c(C(=O)O)cn3-c2ccc(F)cc2)CC1 [Difloxacin hydrochloride],12.1 ± 0.29
9,Cc1ccc(C(=O)C(C)CN2CCCCC2)cc1 (stereo not given) [Tolperisone HCl],12.6 ± 0.14
10,Nc1nnc(-c2cccc(Cl)c2Cl)c(N)n1 [Lamotrigine],12.37 ± 0.07
11,C#CCN[C@@H]1CCc2ccccc21 [Rasagiline],12.26 ± 0.11
12,C[C@@H](O)[C@H]1C(=O)N2C(C(=O)O)=C(S[C@@H]3CN[C@H](C(=O)Nc4cccc(C(=O)O)c4)C3)[C@H](C)[C@H]12 [Ertapenem sodium],11.9 ± 0.17
13,CCOC(=O)C1=C(COCCN)NC(C)=C(C(=O)OC)C1c1ccccc1Cl (stereo not given) [Amlodipine Besylate],12.6 ± 0.18
14,CN1CCC[C@@H]1Cc1c[nH]c2ccc(CCS(=O)(=O)c3ccccc3)cc12 [Eletriptan HBr],12.5 ± 0.44
15,O=C(O)c1cc(/N=N/c2ccc(O)c(C(=O)O)c2)ccc1O [Olsalazine Sodium],12.63 ± 0.099
16,CC1=C(C(=O)O)N2C(=O)[C@@H](NC(=O)[C@H](N)C3=CCC=CC3)[C@H]2SC1 [Cefradine],12.12 ± 0.02
17,Cc1onc(-c2ccccc2)c1C(=O)N[C@@H]1C(=O)N2[C@@H]1SC(C)(C)[C@@H]2C(=O)O [Oxacillin sodium monohydrate],12.04 ± 0.12
18,CCOc1cc(N)c(Cl)cc1C(=O)NCC1CN(Cc2ccc(F)cc2)CCO1 (stereo not given) [Mosapride],12.5 ± 0.23
19,CCc1c(C)[nH]c2c1C(=O)C(CN1CCOCC1)CC2 (stereo not given) [Molindone hydrochloride],12.2 ± 0.13
20,COc1c(N2C[C@@H]3CCCN[C@@H]3C2)c(F)cc2c(=O)c(C(=O)O)cn(C3CC3)c12 [Moxifloxacin HCl],12.3 ± 0.15

row,SMILES,mean cell size
1,CC(=O)NS(=O)(=O)c1ccc(N)cc1 [Sulfacetamide Sodium],12.4 ± 0.26
2,CC1(C)S[C@@H]2[C@H](NC(=O)[C@H](C(=O)O)c3ccsc3)C(=O)N2[C@H]1C(=O)O [Ticarcillin sodium],12.4 ± 0.22
3,CCCCN(CCCC)CC(O)c1cc(Cl)cc2c1-c1ccc(Cl)cc1/C2=C/c1ccc(Cl)cc1 (stereo not given) [Lumefantrine],12.4 ± 0.14
4,O=S(=O)(O)CCCCOC[C@H]1O[C@@H]2O[C@H]3[C@H](O)[C@@H](O)[C@@H](O[C@H]4[C@H](O)[C@@H](O)[C@@H](O[C@H]5[C@H](O)[C@@H](O)[C@@H](O[C@H]6[C@H](O)[C@@H](O)[C@@H](O[C@H]7[C@H](O)[C@@H](O)[C@@H](O[C@H]8[C@H](O)[C@@H](O)[C@@H](O[C@H]1[C@H](O)[C@H]2O)O[C@@H]8CO)O[C@@H]7COCCCCS(=O)(=O)O)O[C@@H]6COCCCCS(=O)(=O)O)O[C@@H]5COCCCCS(=O)(=O)O)O[C@@H]4COCCCCS(=O)(=O)O)O[C@@H]3COCCCCS(=O)(=O)O,12.1 ± 0.26
5,Cc1ccc(Sc2ccccc2N2CCNCC2)c(C)c1 [Vortioxetine],12.18 ± 0.097
6,CN(CCOc1ccc(NS(C)(=O)=O)cc1)CCc1ccc(NS(C)(=O)=O)cc1 [Dofetilide],12.4 ± 0.18
7,CN1CCOC(c2ccccc2)c2ccccc2C1 (stereo not given) [Nefopam HCl],12.1 ± 0.25
8,CN(C)c1ccc(O)c2c1C[C@H]1C[C@H]3[C@H](N(C)C)C(O)=C(C(N)=O)C(=O)[C@@]3(O)C(O)=C1C2=O [Minocycline HCl],12.2 ± 0.13
9,CCC1=C(C)CN(C(=O)NCCc2ccc(S(=O)(=O)NC(=O)N[C@H]3CC[C@H](C)CC3)cc2)C1=O [Glimepiride],12.5 ± 0.2
10,CCN1CC(CCN2CCOCC2)C(c2ccccc2)(c2ccccc2)C1=O (stereo not given) [Doxapram HCl],12.5 ± 0.14
11,Cc1cc(/C=C/c2ccc3cc(N(C)C)ccc3[n+]2C)c(C)n1-c1ccccc1 [pyrvinium],12.38 ± 0.085
12,CC[C@H]1OC(=O)C[C@@H](O)[C@H](C)[C@@H](O[C@@H]2O[C@H](C)[C@@H](O[C@H]3C[C@@](C)(O)[C@@H](O)[C@H](C)O3)[C@H](N(C)C)[C@H]2O)[C@@H](CC=O)C[C@@H](C)C(=O)/C=C/C(C)=C/[C@@H]1CO[C@@H]1O[C@H](C)[C@@H](O)[C@@H](OC)[C@H]1OC [Tylosin],12.16 ± 0.07
13,CO/N=C(\C(=O)N[C@@H]1C(=O)N2C(C(=O)O)=C(Cn3ccc(=N)n3CCO)CS[C@H]12)c1csc(N)n1 [Cefoselis Sulfate],12.3 ± 0.24
14,CCN(CC)C(=O)[C@@]1(c2ccccc2)C[C@H]1CN [Levomilnacipran Hydrochloride],12.1 ± 0.27
15,CCCCC(=O)O[C@H]1CC[C@H]2[C@@H]3CCc4cc(O)ccc4[C@H]3CC[C@]12C [Estradiol valerate],12.4 ± 0.22
16,OCc1ccccc1O[C@@H]1O[C@H](CO)[C@@H](O)[C@H](O)[C@H]1O [Salicin],12.4 ± 0.14
17,CC(=O)N[C@H]1[C@H]([C@H](O)[C@H](O)CO)OC(C(=O)O)=C[C@@H]1NC(=N)N [Zanamivir],11.9 ± 0.17
18,CC[C@@H]1/C=C(\C)C[C@H](C)C[C@H](OC)[C@H]2O[C@@](O)(C(=O)C(=O)N3CCCC[C@H]3C(=O)O[C@H](/C(C)=C/[C@@H]3CC[C@@H](O)[C@H](OC)C3)[C@H](C)[C@@H](O)CC1=O)[C@H](C)C[C@@H]2OC [Ascomycin (FK520)],11.8 ± 0.18
19,O=C(O)Cc1ccccc1Nc1c(Cl)cccc1Cl [Diclofenac Sodium],12.7 ± 0.18
20,CCC(=O)NS(=O)(=O)c1ccc(-c2c(-c3ccccc3)noc2C)cc1 [Parecoxib],12.6 ± 0.088

# From the supplement of paper PMC8975748
